From PubChem BioAssay
Active and inactive are the calls of the source.

Key:
[1] = anti-His antibody binders, primary screen, artefact control for SMM control protein annotation, biochemical, small-molecule microarray, 635 nm fluorescence (AID 1128); conditions: anti-His Alexa647 antibody binding, higher = more signal;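 also: score merges feature fluorescence with signal-to-noise for each printed compound spot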
[2] = system: Human papillomavirus type 1a E7 protein (residues 1-88); assay: HPV1a E7 small-molecule binders, primary screen, biochemical, small-molecule microarray, residues 1-88, 635 nm (AID 1129); conditions: small-molecule microarray binding, fluorescence 635 nm; higher = more signal
[3] = molecular target: Focal adhesion kinase 1 (Homo sapiens) (UniProt Q05397); assay: small-molecule microarray binders of FAK, primary screen, biochemical, 635/667 nm fluorescence, BSA, DTT (AID 1130); conditions: PTK2 binding, 635 nm fluorescence, higher = more signal;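 also: composite of spot emission at 667 nm and signal to noise over triplicate slides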
[4] = system: Fibrinogen (Alexa647-labelled); assay: fibrinogen binders on compound microarrays, profiling panel, artefact control for SMM control-protein annotation, biochemical, small-molecule microarray, 635/667 nm fluorescence (AID 1131); conditions: fibrinogen-A647 binding fluorescence, higher = more signal;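 also: z-score merges 667 nm fluorescence with per-spot signal-to-noise over triplicate slides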
[5] = molecular target: Follistatin (Homo sapiens) (UniProt P19883); assay: follistatin binders on small-molecule microarrays, primary screen, biochemical, small-molecule microarray, 635/667 nm fluorescence (AID 1132); conditions: FST binding, 635 nm fluorescence, higher = more signal
[6] = molecular target: Fibroblast growth factor 2 (Homo sapiens) (UniProt P09038); assay: FGF2 binders on small-molecule microarrays, primary screen, biochemical, small-molecule microarray, 635/667 nm fluorescence (AID 1133); conditions: small-molecule microarray binding, FGF2, fluorescence 635/667; higher = more signal
[7] = mitochondrial membrane potential change in A549 cells, profiling panel, cell-based, JC-1 fluorescence, basal, 24 h, 100 nL (AID 1138); conditions: higher = more signal;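 also: A549 lung adenocarcinoma cells under basal conditions with no added stimulus; test concentration not given here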
Lefty1 = Lefty1 binders on small-molecule microarrays, primary screen, biochemical, small-molecule microarray, 635/667 nm fluorescence (AID 1139); conditions: small-molecule microarray binding, fluorescence 635/667; higher = more signal
[8] = system: wheat germ agglutinin (Triticum aestivum), Alexa647-labelled; assay: wheat germ agglutinin binders on compound microarrays, profiling panel, artefact control for SMM control-protein annotation, biochemical, small-molecule microarray, 635/667 nm fluorescence (AID 1140); conditions: WGA-A647 binding, 635 nm fluorescence, higher = more signal;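 also: score merges 667 nm feature emission with signal to noise over triplicate slides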
[9] = molecular target: Luciferin 4-monooxygenase (Photinus pyralis) (UniProt P08659); assay: firefly luciferase enzyme inhibitors, primary screen, biochemical, luminescence, purified enzyme, 2006 set (AID 1141); conditions: SteadyGlo luminescence, 30 min, higher = more signal, called active from +8 up or from −8 down;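 also: cell-free assay with purified firefly luciferase at 100 ng per well in PBS; test concentration not given here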
Sequence of Luciferin 4-monooxygenase (Photinus pyralis) (P08659 whole entry, looked up): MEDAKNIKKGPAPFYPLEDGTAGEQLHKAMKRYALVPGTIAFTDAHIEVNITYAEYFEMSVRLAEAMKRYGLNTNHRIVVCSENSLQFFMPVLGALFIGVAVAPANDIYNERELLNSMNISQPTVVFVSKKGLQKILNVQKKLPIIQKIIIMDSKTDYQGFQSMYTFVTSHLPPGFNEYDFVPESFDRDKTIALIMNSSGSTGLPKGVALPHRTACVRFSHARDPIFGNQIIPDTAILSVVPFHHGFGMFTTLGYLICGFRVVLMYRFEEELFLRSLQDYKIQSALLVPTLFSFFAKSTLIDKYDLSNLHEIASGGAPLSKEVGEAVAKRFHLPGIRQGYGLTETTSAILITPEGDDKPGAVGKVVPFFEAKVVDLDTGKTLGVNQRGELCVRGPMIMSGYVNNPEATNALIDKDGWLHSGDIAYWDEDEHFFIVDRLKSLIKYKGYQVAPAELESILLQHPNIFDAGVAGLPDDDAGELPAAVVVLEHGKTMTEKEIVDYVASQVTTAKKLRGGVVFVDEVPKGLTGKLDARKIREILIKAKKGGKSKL

Sequence of Follistatin (Homo sapiens) (P19883 whole entry, looked up): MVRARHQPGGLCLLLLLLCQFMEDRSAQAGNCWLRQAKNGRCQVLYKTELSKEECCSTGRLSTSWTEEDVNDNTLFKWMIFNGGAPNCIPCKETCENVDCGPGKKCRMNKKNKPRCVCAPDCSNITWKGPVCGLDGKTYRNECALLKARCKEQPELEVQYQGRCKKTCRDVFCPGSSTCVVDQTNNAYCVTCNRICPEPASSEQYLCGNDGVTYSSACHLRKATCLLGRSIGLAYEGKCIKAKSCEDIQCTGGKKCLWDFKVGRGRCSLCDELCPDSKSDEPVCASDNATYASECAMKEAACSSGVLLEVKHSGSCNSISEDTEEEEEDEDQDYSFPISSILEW
Sequence of Focal adhesion kinase 1 (Homo sapiens) (Q05397 whole entry, looked up): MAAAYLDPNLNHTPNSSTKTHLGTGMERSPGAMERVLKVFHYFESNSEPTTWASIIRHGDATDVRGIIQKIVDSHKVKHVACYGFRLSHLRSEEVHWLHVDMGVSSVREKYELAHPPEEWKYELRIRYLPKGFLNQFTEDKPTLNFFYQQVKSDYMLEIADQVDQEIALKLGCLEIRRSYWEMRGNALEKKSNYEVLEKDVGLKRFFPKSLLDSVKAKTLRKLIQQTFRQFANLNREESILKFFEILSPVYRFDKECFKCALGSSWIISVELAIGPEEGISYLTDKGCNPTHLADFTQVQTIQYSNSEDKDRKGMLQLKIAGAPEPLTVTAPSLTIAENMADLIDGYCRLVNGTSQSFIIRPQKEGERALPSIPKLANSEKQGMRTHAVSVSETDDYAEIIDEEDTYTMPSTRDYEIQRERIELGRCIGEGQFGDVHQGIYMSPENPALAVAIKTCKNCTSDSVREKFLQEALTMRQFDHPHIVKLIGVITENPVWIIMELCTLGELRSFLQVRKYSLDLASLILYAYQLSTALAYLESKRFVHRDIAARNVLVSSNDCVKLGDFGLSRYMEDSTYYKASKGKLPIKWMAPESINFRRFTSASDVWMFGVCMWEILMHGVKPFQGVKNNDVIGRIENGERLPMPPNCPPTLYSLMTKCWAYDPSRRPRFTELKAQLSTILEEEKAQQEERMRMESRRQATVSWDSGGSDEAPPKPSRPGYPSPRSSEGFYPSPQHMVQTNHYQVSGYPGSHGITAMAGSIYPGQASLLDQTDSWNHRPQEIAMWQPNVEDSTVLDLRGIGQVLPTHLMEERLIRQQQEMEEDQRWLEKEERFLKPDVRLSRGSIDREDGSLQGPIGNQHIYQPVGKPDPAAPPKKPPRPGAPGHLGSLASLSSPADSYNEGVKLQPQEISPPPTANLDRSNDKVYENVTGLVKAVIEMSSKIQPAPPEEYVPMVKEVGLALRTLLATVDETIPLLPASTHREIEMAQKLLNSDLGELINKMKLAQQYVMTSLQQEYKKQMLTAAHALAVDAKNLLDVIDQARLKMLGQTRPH
Sequence of Fibroblast growth factor 2 (Homo sapiens) (P09038 whole entry, looked up): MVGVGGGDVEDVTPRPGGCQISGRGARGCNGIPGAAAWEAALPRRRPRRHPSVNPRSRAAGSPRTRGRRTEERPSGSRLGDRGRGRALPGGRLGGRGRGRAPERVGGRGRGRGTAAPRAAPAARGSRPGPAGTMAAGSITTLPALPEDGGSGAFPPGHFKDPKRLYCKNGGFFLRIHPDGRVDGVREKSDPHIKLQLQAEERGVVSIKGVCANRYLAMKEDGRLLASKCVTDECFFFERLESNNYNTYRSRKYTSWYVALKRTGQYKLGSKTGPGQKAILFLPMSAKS

Row | Structure (SMILES) | composite z-score [1] | composite z-score [2] | composite z-score [3] | composite z-score [4] | composite z-score [5] | composite z-score [6] | z-score [7] | composite z-score (Lefty1) | composite z-score [8] | z-score [9]
1 | COC(=O)c1c2oc(c1C(=O)OC)C(=O)N1CCC[C@H]1Cn1nncc1CN(Cc1ccccc1)C(=O)N[C@H](CO)CC2 | 0.328 | -0.243 | 0.291 | 0.676 | 0.423 | 1.04 | 0.39 | 0.783 | 0.18 | -1.29 (inactive)
2 | C=CCN1C(=O)[C@]2(O[C@H](CCO)[C@@H]([Si](C)(C)c3ccc(OC)cc3)[C@@H]2C)c2cc(N3C(=O)COc4ccccc43)ccc21 | 1.3 | 0.853 | 0.179 | 0.55 | 0.618 | 0.405 | -1.46 | 0.465 | 0.441 | -0.401 (inactive)
3 | O=C(CS)NCCCCCNC(=O)[C@@H]1C[C@@H]2C(=O)N[C@@H](Cc3ccccc3)C(=O)N2[C@@H]1c1cccc(OCCO)c1 | 0.768 | 1.24 | 0.334 | 0.284 | 1.39 | 1.6 | 0.296 | 0.4 | 0.288 | -1.97 (inactive)
4 | COc1ccc(C(=O)Nc2cccc(CN3C(=O)[C@@]4(O[C@@H](CC(=O)N(CCO)Cc5ccccc5)[C@H]([Si](C)(C)c5ccc(OC)cc5)[C@H]4C)c4ccccc43)c2)cc1 | 0.696 | 1.01 | 0.16 | 0.193 | 0.99 | 1.08 | -0.106 | 1.18 | 0.289 | -1.75 (inactive)
5 | NC(=O)[C@@H]1[C@H]2C(=O)O[C@H](c3ccccc3)[C@H](c3ccccc3)N2[C@H](c2ccc(OCCO)cc2)[C@@]12C(=O)Nc1ccc(C#CCCO)cc12 | 2.24 | 0.988 | 0.215 | 0.639 | 0.89 | 0.396 | -0.399 | -0.143 | 0.659 | -2.01 (inactive)
6 | O=C1OCCC/C=C\[C@H]2OC34C=CCN(c5ccc6ccccc6c5)C(=O)[C@H]3N(CCCO)C(=O)[C@@H]4C12 (stereo not given in full) | 1.09 | -0.0247 | 0.984 | -1.07 | -0.45 | -0.755 | 0.333 | -0.345 | 0.576 | -0.183 (inactive)
7 | COc1cc(NN2C(C(O)c3cc(OC)c(OC)c(OC)c3)C=CC3C(=O)N(c4ccccc4)C(=O)C32)cc(OC)c1OC (stereo not given) | 1.41 | 1.27 | 0.6 | 1.04 | 1.28 | 1.56 | -0.609 | 0.133 | 0.848 | -0.771 (inactive)
8 | COC(=O)C1=CC(CCCO)=CC(C)N(Cc2cccc(OC(F)(F)F)c2)C=C1C(=O)OC (stereo not given) | 0.178 | 0.702 | 0.955 | -0.269 | -0.278 | -0.807 | 0.142 | -0.0105 | 1.11 | 0.347 (inactive)
9 | C=C(COC)/C(=C/C[C@@H](OC(=O)c1ccncc1)c1ccccc1OCCO)c1cc(C(=O)OC)ccc1OC | -1.25 | -0.975 | -0.478 | -1.5 | 0.249 | -0.203 | 2.02 | -0.247 | -1.12 | -2.4 (inactive)
10 | CN1C(=O)C2C=CC(C(O)c3cc(C(F)(F)F)cc(C(F)(F)F)c3)N(NC(=O)OC(C)(C)C)C2C1=O (stereo not given) | 1.12 | 1.2 | 0.753 | 0.982 | 1.27 | -0.396 | 0.717 | 0.369 | 0.713 | 0.75 (inactive)
11 | O=C(NCC(O)CO)[C@@]1(CCS(=O)(=O)c2ccccc2)COC(c2ccc(OCCCO)cc2)=N1 (stereo not given in full) | 2.29 | 1.17 | 0.204 | 0.904 | 1.36 | 1.28 | -0.583 | -0.682 | 0.41 | 0.405 (inactive)
12 | CC(C)CNC(=O)[C@@]1(c2ccc([N+](=O)[O-])cc2)CC(=O)N(C2CCCCC2)[C@@H]1c1ccc(CO)cc1 | 1.91 | 1.23 | -0.0282 | 0.583 | 0.536 | 1.04 | 0.214 | -0.35 | 0.29 | -0.977 (inactive)
13 | CCCCCN1CC=CC23O[C@@H]4C=CCOC(=O)[C@@H]4[C@H]2C(=O)N(CCO)[C@@H]3C1=O (stereo not given in full) | 1.58 | -0.22 | 0.0763 | -1.05 | -0.693 | -0.903 | -0.222 | -0.306 | -0.324 | 0.056 (inactive)
14 | C=CCC(OC(C)=O)[C@@H]1[C@@H](N(Cc2cccc3ccccc23)C(=O)c2cccc3ccccc23)c2cc(OCCCO)ccc2N1C(=O)c1ccc2ccccc2c1 (stereo not given in full) | 0.279 | 0.18 | -0.0836 | 0.0439 | 1.14 | 0.061 | -0.348 | 0.11 | -0.223 | 1.48 (inactive)
15 | CC(C)N1CC=CC23O[C@@H]4/C=C\CCCOC(=O)C4[C@H]2C(=O)N(CCCCCCO)[C@@H]3C1=O (stereo not given in full) | 1.3 | -0.808 | 0.0835 | -1.38 | -1.04 | -1.2 | 1.49 | -0.934 | -0.724 | -1.88 (inactive)
16 | CCOC(=O)C1=CCN(S(=O)(=O)c2ccc(C)cc2)C1c1ccccc1 (stereo not given) | 0.843 | 1.2 | 0.656 | 0.609 | 0.467 | 0.835 | 0.942 | 0.0842 | 0.652 | 1.75 (inactive)

Row | Structure (SMILES) | composite z-score [1] | composite z-score [2] | composite z-score [3] | composite z-score [4] | composite z-score [5] | composite z-score [6] | z-score [7] | composite z-score (Lefty1) | composite z-score [8] | z-score [9]
17 | COC(=O)[C@@]1(Cc2ccc(F)cc2)[C@H]2c3cc(C(=O)N4CCCC4)n(C)c3C[C@H]2CN1C(=O)c1ccccc1 | 2.46 | 1.23 | 0.746 | 0.422 | 0.253 | -0.325 | 0.312 | -0.983 | 0.0993 | 0.745 (inactive)
18 | NC(=O)[C@H]1[C@@H]2C(=O)O[C@@H](c3ccccc3)[C@@H](c3ccccc3)N2[C@@H](c2ccc(O)cc2)[C@]12C(=O)Nc1ccccc12 | 0.53 | -0.189 | -0.91 | -1.61 | -0.441 | -0.943 | -0.186 | -0.502 | -1.03 | -0.794 (inactive)
19 | Cc1cccc([C@H]2C[C@H]3C(I)=C[C@@H]2C(=O)[C@]32CO2)c1 | 0.0509 | -0.479 | -0.446 | -0.775 | 0.573 | 0.437 | 0.33 | -0.118 | -0.412 | -0.303 (inactive)
20 | COCCOC(=O)N1C(=O)[C@@]2(c3ccccc31)[C@H](c1ccccc1OCCO)N1[C@H](c3ccccc3)[C@H](c3ccccc3)OC(=O)[C@H]1[C@@H]2C(=O)N1CCCCCCC1 | 0.703 | 1.32 | 3.01 | 0.995 | 1.53 | 1.55 | -0.0428 | 1.71 | 1.63 | -0.507 (inactive)
21 | O=C1O[C@H](c2ccccc2)[C@H](c2ccccc2)N2[C@H]1[C@@H](C(=O)Nc1nc3ccccc3s1)[C@]1(C(=O)Nc3ccc(C#CC4=CCCCC4)cc31)[C@H]2c1ccc(O)cc1 | 0.41 | 1.18 | -0.145 | 0.921 | 1.12 | 0.355 | -1.83 | 0.844 | 0.191 | 0.128 (inactive)
22 | COCCOC(=O)N1C(=O)[C@@]2(c3ccccc31)[C@H](c1ccc(OCCO)cc1)N1[C@H](c3ccccc3)[C@H](c3ccccc3)OC(=O)[C@H]1[C@@H]2C(=O)N1CCCCCCC1 | 3.91 | 1.37 | 4.76 | 0.995 | 1.55 | 1.99 | -1.75 | 1.92 | 1.76 | -0.659 (inactive)
23 | COCCOC(=O)N1C(=O)[C@@]2(c3cc(C#CCC(C(=O)OC)C(=O)OC)ccc31)[C@H](c1ccc(OCCO)cc1)N1[C@H](c3ccccc3)[C@H](c3ccccc3)OC(=O)[C@H]1[C@@H]2C(=O)Nc1nc2ccccc2s1 | 0.572 | 1.16 | -0.14 | 0.973 | 1.24 | 0.35 | -2.17 | 1.06 | 0.671 | -1.2 (inactive)
24 | C=C[C@H](C)[C@H](OC(=O)Nc1ccc(OC)cc1)c1ccc(OCCO)cc1 | -0.489 | -0.653 | 0.0457 | -0.909 | -0.617 | -0.0943 | 0.927 | -0.431 | -0.647 | -6.74 (inactive)
25 | CC(C)[Si]1(C(C)C)OCc2cc(-c3ccc(-c4ccc(Cl)c(Cl)c4)o3)nc(CCc3ccccc3)c21 | -1.14 | -0.122 | 0.164 | -0.0058 | -0.0289 | -0.11 | 1.4 | 0.0028 | 0.0809 | -2.45 (inactive)
26 | CCCCC(=C=CC[C@H](O)c1ccc(OCCO)cc1)C[C@H](O)c1cc(Cl)cc(Cl)c1O | 0.323 | 0.606 | 0.0593 | 0.463 | 0.906 | 0.807 | 0.62 | 0.484 | 0.776 | -1.39 (inactive)
27 | Cc1ccc(N2C(=O)c3ccccc3[C@](C)(C(=O)NCc3ccccc3)[C@@H]2c2ccc(CO)cc2)nc1 | 2.31 | -0.27 | 0.771 | -0.887 | 1.31 | 0.464 | -0.425 | -0.0828 | 0.0023 | -1.1 (inactive)
28 | COC(=O)C1=CC(CCCO)=CC(c2ccc(CN3CCCC3)cc2)N(Cc2cc3c(cc2Br)OCO3)C=C1C(=O)OC (stereo not given) | 0.676 | 1.22 | 0.473 | 1.02 | 1.2 | 0.918 | 0.0526 | 0.514 | 1 | 0.197 (inactive)
29 | COc1cc(CO)cc(I)c1O[C@H]1C=C(C(=O)NCCO)C[C@@H](NCC2CCCCC2)[C@@H]1O | 0.72 | 0.283 | 0.211 | 0.0646 | 0.521 | 0.566 | -0.0493 | 0.302 | 0.672 | 0.734 (inactive)
30 | C[C@@]12COC[C@]13C=C(Br)[C@H](C2)[C@@]1(CO1)C3=O | 0.0359 | -1.59 | -0.306 | -0.376 | -0.222 | -0.757 | 1.02 | -0.0487 | -0.388 | 0.198 (inactive)
31 | CCN(CC)c1ccc(N2CC=CC34O[C@@H]5C=CCCOC(=O)C5[C@H]3C(=O)N(CCO)[C@@H]4C2=O)cc1 (stereo not given in full) | -0.827 | -1.74 | -0.491 | -1.21 | -0.722 | -1.01 | 0.108 | -1 | -0.553 | -0.643 (inactive)
32 | CC(C)C[C@@H]1NC(=O)[C@@H]2C[C@H](C(=O)NCCCCCC[N+](C)(C)C)[C@H](c3cccc(OCCO)c3)N2C1=O | -0.759 | -0.0265 | -0.219 | 0.0163 | 0.349 | 1.17 | -0.547 | 0.34 | -0.285 | 0.184 (inactive)
